# Test results: PubChem BioAssay (NCI)
# The panel holds about 79,000 compounds, 15% with a hit somewhere; the sample as a whole holds those more often. Unmarked numbers belong to inactive results. Calls of active or inactive are those of the source. No stated cut-off is given here; in the data, active means growth inhibition above about 70%; inactive means the rest.
# Assay: NCI Yeast Anticancer Drug Screen. Data for the CLN2oe strain (AID 163);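 further: 0% = growth of vehicle-only control cultures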
# Conditions: S. cerevisiae CLN2oe strain, hits give high values
# Method: Growth inhibition of yeast strains with defined genetic alterations is measured as a screen for potential anti-cancer activity. Selected strains with alterations in DNA damage repair or cell cycle control were exposed to compounds and growth inhibition was measured relative to vehicle treated controls. The strain used in this assay is CLN2oe
Compound,growth inhibition (at 1.2 µM) [%],growth inhibition (at 3.7 µM) [%],growth inhibition (at 11.0 µM) [%],growth inhibition (at 33.0 µM) [%],growth inhibition (at 100.0 µM)
O=C(/C=C/c1cccc(Br)c1)c1ccc(Cl)cc1,-17,-19,-13,-12,36%
CN(NC(=O)/C(=C/c1ccc(O)cc1)NC(=O)c1ccccc1)c1ccnc2cc(Cl)ccc12,6,3,13,39,65%
CC1C(C#N)(C#N)C(C#N)=C(N)C1(Cl)[N+](=O)[O-] (stereo not given),19,39,48,53,88% (active)
Cc1ccc(S(=O)(=O)N(C)c2ccc(Cl)cc2C2=NCCc3ccccc32)cc1,15,2,18,9,96% (active)
S=P(N1CC1)(N1CC1)N1CC1,-4,0,-6,-10,-3%
NC(N)=NCCCS(=O)(=O)Nc1ccc(Nc2c3ccccc3nc3cc([N+](=O)[O-])ccc23)cc1,-65,-47,-51,-11,49%
O=C(/C=N/O)Nc1cc(Cl)c(Cl)cc1Cl,6,18,1,18,63%
CCCCCCCCN1C(=O)c2ccccc2C1=O,-2,0,-1,-2,-1%
